Activity calls are given as the source filed them. How the source made its calls: active means hit-call score of the fitted dose curve at least 0.9, where 1 is the maximum; inactive means score below 0.9.

Read-out in the experiment: growth arrest and DNA damage 45 (GADD45A), GADD45A (gene 1647)
Briefly: LTEA_HepaRG_GADD45A: Life Technologies and Expression Analysis (LTEA) Assay for growth arrest and DNA damage 45 (GADD45A) using HepaRG (AID 2283458). Conditions: mRNA level, 48 h; actives raise or lower the signal. How it is done:
LTEA_HepaRG is a cell based, multiplexed-readout assay that uses HepaRG, a human liver cell line, with measurements taken at 48 hours after chemical dosing on a 96-well plate.LTEA_HepaRG_GADD45A is one of 102 assay component(s) measured in the LTEA HepaRG cell culture assay. It is a marker of Oxidative Stress.Data from the assay component LTEA_HepaRG_GADD45A was analyzed into 1 endpoint. This assay endpoint, LTEA_HepaRG_GADD45A, was analyzed with bidirectional fitting relative to DMSO as the negative control and baseline of activity. Using a type of inducible reporter, measures of mRNA induction for gain or loss-of-signal activity can be used to understand regulation of transcription factor activity. To generalize the intended target to other relatable targets, this assay endpoint is annotated to the cell cycle intended target family, where the subfamily is Oxidative Stress.
A total of 1060 chemcials from the ToxCast library were tested in eight-point concentration-response experiments. Cell culture and cytotoxicity assays were conducted at Thermo Fisher Scientific's Custom Services facility (Madison, WI). A single lot of human HepaRG cells (Thermo Fisher Scientific, Frederick, MD) was used for the cell culture experiments. 96-well format collagen type I coated plates of human HepaRG cells were prepared using established methods. Briefly, cryopreserved HepaRG cells were thawed, plated at a density of approximately 100,000 cells/well in HepaRG Thaw, Plate, and General Purpose media (HPRG770, Thermo Fisher Scientific), and incubated for 48 hours. 0.5% DMSO was selected as vehicle control to balance the requisite need of DMSO in HepaRG cultures to maintain differentiation (for example, baseline metabolism, proportions of hepatocytes vs. cholangiocytes), while enabling further hepatic receptor pathway activation (for example, PXR and CAR) in response to chemical exposure. 48 hours after plating, the culture medium was replaced with HepaRG Serum-Free Incudtion Media. Cells were exposed to each test chemical in duplicate and maintained in CO2 incubators for another 48 hours. Chemical plates were thawed to room temperature and 200x concentrations of treatment groups were prepared. 8-point conentration-reponse curves were made with the highest exposure at 100 uM, followed by half-log dilutions, all in 0.5% DMSO. Each test plate contained variouse controls, induction positive controls (1mM phenobarbital), cytotoxicity positive controls ([…] aflatoxin B1), vehicle controls (0.5% DMSO), and total lysis controls (0.5% DMSO). Cell morphology images were taken using an Essen IncuCyte FLR automated microscope, with six 96-well plates imaged in about 24 minutes. Images were captured and exported and JPEG files. Spent culture media was transfered to black-well plates for the LDH assay, and remaining media was sorted at -80 C for later use. Cells were treated with RLT buffer and frozen until shipped for gene expression analysis. Total RNA was isolated from the cell suspension in 75 uL of Buffer RLT (Qiagen, Germantown, MD 20874) by Quintiles/Expression Analysis (Durham, NC) using a custom isolation procedure. Total RNA from each plate well was transferred to a preamplification plate. Fluidigm's 96.96 Dynamic ArrayTM (Fluidigm, Amsterdam, the Netherlands) technology was used for gene expression analyses by quantitative reverse transcription polymerase chain reaction (qRT-PCR, performed by Quintiles/Expression Analysis, Durham, NC)89. Standard TaqManTM Assays (Applied Biosystems/ThermoFisher Scientific, Foster City, CA) were used to assess the expression of 93 genes selected based on their selectivity and sensitivity to important hepatic receptors known to be modulated by environmental chemicals; importance in human hepatocyte functionality; and hepatotoxicity. […]
Take `COc1ccccc1N`: the outcome was inactive.
As for `N#Cc1cccnc1`, the molecule was classed as inactive.
As to `Clc1cccc(Cl)c1Cl`, the molecule was classed as inactive.
In the case of `CC(C)(C)c1ccccc1O`, the call was inactive.
`O=C(O)C1(c2ccc3c(c2)OC[C@H](Cc2ccc(-c4ccccc4)cc2)[C@H]3O)CCCC1`: the outcome was inactive.
As for `O=C(N[C@H]1CN2CCC1CC2)c1ccc2c(c1)OCCO2`, the molecule was classed as inactive.
Turning to `Cc1cc(C)cc(C)c1`, the molecule was classed as inactive.
Consider `OCCN(CCO)CCO`, for which the molecule was classed as inactive.
For the molecule `Clc1cccc(Cl)c1`, the outcome was inactive.
Next, `CN(C)C(=S)S`: “inactive”.
For the molecule `CC(C)O.CC(C)O.OCCN(CCO)CCO.OCCN(CCO)CCO.[Ti]`, the molecule was classed as inactive.
In the case of `Oc1cc(Cl)c(Cl)cc1Cl`, the call was inactive.
Consider `CCCCCCCCCCCCc1cccc(S(=O)(=O)O)c1`, for which the outcome was inactive.
In the case of `Oc1c(Cl)cc(Cl)cc1Cl`, the molecule was called inactive.

(Values after PubChem BioAssay (EPA / NIEHS).)
